4-MU autofl – qHTS Assay for Spectroscopic Profiling in 4-MU Spectral Region; compound autofluorescence, 340/450 nm, 4-MU equivalents; hits give high values; AID 589, 2007; 59,000 compounds, 11% hits; max dye-equivalent concentration, M; in the data active = max dye-equivalent concentration above about 10 nM; inconclusive = mostly about 1.1 nM to 9.6 nM
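Compounds in 100 mM Tris, pH 8.0, sat 15 min at room temperature before fluorescence was read at 340 nm excitation/450 nm emission; a per-plate six-point 4-MU standard curve converted signals to dye-equivalent concentration at each compound concentration.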
CRE Fsk mod – Cell signaling CRE-BLA (Fsk stim); CHO CRE-bla reporter (cAMP response element driving beta-lactamase), forskolin EC10, beta-lactamase ratio; Potency, µM (titrated, usually from 38.2 µM), hits mostly activators; 71,000 compounds, 2.5% hits; active = well fitted activation curve with a large enough effect in the signal ratio, with a control signal flat, not every such curve was filed as active; inconclusive = small, poorly fitted or top-dose-only effect, or effect the other way, or a change in a side signal; the % refers to the signal ratio
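qHTS titration format; CRE-bla CHO reporter; stimulus EC10 NKH 477, a water-soluble forskolin. Read: CCF4 460/530 nm ratio. Potency expressed as AC50 for activators or inhibitors.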
A350 autofl – qHTS Assay for Spectroscopic Profiling in A350 Spectral Region | Compound autofluorescence, 340/450 nm, Alexa 350 dye-equivalents; hits give high values | max dye-equivalent concentration, M | 59,000 compounds, 11% hits | AID 590, 2007; in the data active = max dye-equivalent concentration above about 10 nM; inconclusive = mostly about 1.1 nM to 9.6 nM
AID923 – qHTS Assay for Allosteric/Competitive Inhibitors of Caspase-1: Spectroscopic Profiling in AFC Spectral Region; compound fluorescence, AFC spectral region (405/520 nm); Potency, µM (titrated, usually from 57.5 µM), actives largely listed as activators; 75,000 compounds, 1.1% hits; AID 923, 2007
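Titrations up to 57 uM read every 20 sec for 3 min (405/520 nm) with 50 nM caspase 1 and 5 uM Ac-WEHD-AFC, pH 7.5 HEPES buffer. Fluorescence-vs-time intercept gave baseline, scaled against on-plate AFC standard.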
HSD17B inh – qHTS Assay for Inhibitors of HSD17B4, hydroxysteroid (17-beta) dehydrogenase 4 | 3-hydroxyacyl-CoA dehydrogenase type-2 (Homo sapiens), Q99714 | recombinant HSD17B10, NADH fluorescence kinetic | Potency, µM (highest dose often 57.1 µM), hits mostly inhibitors | 75,000 compounds, 7.6% hits | AID 893, 2007;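 also: the protocol describes HADH2 (HSD17B10) and not the HSD17B4 of the title; nearly all actives have a fitted effect of over 70% in size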
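Activity followed as NADH fluorescence increase (ex 360, em 450 nm) every 30 seconds for 4 min, using final 90 uM beta-hydroxybutyryl CoA and 1 mM NAD+. Recombinant His-tagged enzyme, 20 nM, pH 9.0 Tris buffer, 15 min compound preincubation.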
HADH2 inh – qHTS Assay for Inhibitors of HADH2 (Hydroxyacyl-Coenzyme A Dehydrogenase, Type II); 3-hydroxyacyl-CoA dehydrogenase type-2 (Homo sapiens), Q99714; recombinant HADH2, NADH fluorescence, beta-hydroxybutyryl-CoA; Potency, µM (doses to about 57.1 µM), actives largely listed as inhibitors; 73,000 compounds, 3.4% hits; AID 886, 2007; also: nearly all actives have a fitted effect of over 60% in size
Target sequence (Q99714 whole entry, looked up, one chain of several): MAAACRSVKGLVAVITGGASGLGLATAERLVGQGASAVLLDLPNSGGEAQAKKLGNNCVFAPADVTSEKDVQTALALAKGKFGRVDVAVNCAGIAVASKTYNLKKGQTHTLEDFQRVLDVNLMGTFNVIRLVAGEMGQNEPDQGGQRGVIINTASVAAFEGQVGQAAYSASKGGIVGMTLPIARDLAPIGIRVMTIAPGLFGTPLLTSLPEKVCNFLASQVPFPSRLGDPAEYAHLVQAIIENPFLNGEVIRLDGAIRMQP
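His-tagged recombinant enzyme from E. coli, 20 nM, preincubated 15 min RT with compound; reaction started with 1 mM NAD+ and 90 uM beta-hydroxybutyryl-CoA in 100 mM Tris-HCl pH 9.0. NADH fluorescence (ex 360/em 450) read over 4 min; last-minus-first difference.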
Numbers stand for hits; [ ] = dose if it differs, or a comment. Shown are actives, neighbours in structure and some others; about 14% of the full set was active somewhere. Unless noted, calls follow the shape of the dose curve; as a rule, active = well fitted curve in the direction sought with a large enough effect; inconclusive = small, poorly fitted or top-dose-only effect, or another doubt; inactive = no such curve, though single readings can be large; an effect the other way counts as inactive or inconclusive.

How did COC(=O)N1CCC2(CCN(C(=O)NC(C)C)CC2)CC1 do in these assays?
4-MU autofl: inactive; CRE Fsk mod: inactive; A350 autofl: inactive; AID923: inactive; HSD17B inh: inactive; HADH2 inh: inactive

What do the screens show for `CN1CCN(C(=O)CSc2nc(-c3cccs3)ccc2C#N)CC1`?
4-MU autofl: 2.6e-07M; A350 autofl: 2.9e-07M

Results for c1cncc(-c2nn3c(Cn4cnc5ccccc54)nnc3s2)c1 ?
4-MU autofl: 8.7e-08M; CRE Fsk mod: inconclusive; A350 autofl: 9.3e-08M; AID923: inactive; HSD17B inh: inconclusive; HADH2 inh: 0.63µM

Results for CC(=O)Nc1cccc(-c2nnc(SCC(=O)N3CCCCC3)n2C)c1 ?
4-MU autofl: 3.8e-07M; CRE Fsk mod: inactive; A350 autofl: 4.5e-07M; AID923: inactive; HSD17B inh: 25µM; HADH2 inh: inactive

What do the screens show for `COC1=CC(=O)C[C@@H](C)[C@@]12Oc1c(Cl)c(OC)cc(OC)c1C2=O`?
4-MU autofl: inactive; CRE Fsk mod: inactive; A350 autofl: inconclusive; HADH2 inh: inactive

How did Cc1ccc(S(=O)(=O)O)cc1C do in these assays?
CRE Fsk mod: inactive; AID923: inactive; HSD17B inh: inactive; HADH2 inh: inactive

What do the screens show for `CCOc1cc2[nH]c(=O)n(CCCCC(=O)NC3CCCCC3)c(=O)c2cc1OCC`?
4-MU autofl: inactive; CRE Fsk mod: inactive; A350 autofl: inactive; AID923: inactive; HSD17B inh: 32µM; HADH2 inh: inactive

Results for O=c1c2[nH]c3ccccc3c2ncn1Cc1ccccn1 ?
4-MU autofl: inconclusive; CRE Fsk mod: 10µM; A350 autofl: inconclusive; AID923: inactive; HSD17B inh: 25µM; HADH2 inh: inactive

How did CN(Cc1ccco1)c1ccnc(-c2ccoc2)n1 do in these assays?
4-MU autofl: inactive; CRE Fsk mod: inactive; A350 autofl: inactive; AID923: inactive; HSD17B inh: inconclusive; HADH2 inh: 3.2µM

Results for CCOC(=O)CCc1c(C)c2ccc(OCC(=O)OC(C)C)cc2oc1=O ?
4-MU autofl: inconclusive; CRE Fsk mod: inconclusive; A350 autofl: inconclusive; AID923: inactive; HSD17B inh: 25µM; HADH2 inh: inactive

Results for CC(C)OCCCNC(=O)CCN1C(=O)COc2ccccc21 ?
4-MU autofl: inconclusive; CRE Fsk mod: inactive; A350 autofl: inconclusive; AID923: inactive; HSD17B inh: inactive; HADH2 inh: inconclusive

What do the screens show for `Nc1ccc(N=Nc2ccc(-c3ccc(O)cc3)cc2)c2ccc(S(=O)(=O)O)cc12`?
4-MU autofl: inactive; CRE Fsk mod: inactive[7.6 µM]; A350 autofl: inactive; AID923: inactive[11.5 µM]; HSD17B inh: 3.2µM; HADH2 inh: 5µM

What do the screens show for `CCOC(=O)C(CCc1ccccc1)NC(C)C(=O)N1CCCC1C(=O)O` (stereo unspecified)?
AID923: inactive; HSD17B inh: inactive

What do the screens show for `COc1ccc(S(=O)(=O)N2CCN(c3nc4ccccc4nc3-n3nc(C)cc3C)CC2)cc1`?
4-MU autofl: 2.4e-08M; CRE Fsk mod: inactive; A350 autofl: 2.8e-08M; AID923: inactive; HSD17B inh: inactive; HADH2 inh: inactive

How did N#Cc1nc(COc2ccccc2)oc1N1CCCC1 do in these assays?
4-MU autofl: inactive; A350 autofl: inactive

Results for CN(Cc1ccco1)c1ccnc(-c2cccnc2)n1 ?
4-MU autofl: inactive; CRE Fsk mod: inactive; A350 autofl: inactive; AID923: inactive; HSD17B inh: inactive; HADH2 inh: inactive

Assay outcomes from PubChem.
